# Source: PubChem BioAssay
# DUSP3 inh: inhibitors of human VHR1 phosphatase (DUSP3) | P51452 | recombinant VHR phosphatase, pNPP absorbance | inhibition, % at 13.3 µM | 0.52% of 290,000 active | AID 1654; in the data active = inhibition above about 50%
# Target sequence (P51452 whole entry, looked up): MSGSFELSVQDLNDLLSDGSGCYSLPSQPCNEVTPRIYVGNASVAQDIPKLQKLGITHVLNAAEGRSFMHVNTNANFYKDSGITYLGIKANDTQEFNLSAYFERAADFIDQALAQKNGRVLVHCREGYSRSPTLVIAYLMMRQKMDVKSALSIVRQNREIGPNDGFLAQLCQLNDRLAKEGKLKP
# Rv3671c protease: inhibitors of M. tuberculosis serine protease Rv3671c; 0.048% of 320,000 active; AID 2606; inhibition, % at 5.96 µM; in the data active = inhibition above about 38%;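 note: extracellular domain of Rv3671c used as enzyme; 0% = enzyme with DMSO and 100% = no enzyme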
# Target sequence (P9WHR9 whole entry, looked up, the tested form may be a part): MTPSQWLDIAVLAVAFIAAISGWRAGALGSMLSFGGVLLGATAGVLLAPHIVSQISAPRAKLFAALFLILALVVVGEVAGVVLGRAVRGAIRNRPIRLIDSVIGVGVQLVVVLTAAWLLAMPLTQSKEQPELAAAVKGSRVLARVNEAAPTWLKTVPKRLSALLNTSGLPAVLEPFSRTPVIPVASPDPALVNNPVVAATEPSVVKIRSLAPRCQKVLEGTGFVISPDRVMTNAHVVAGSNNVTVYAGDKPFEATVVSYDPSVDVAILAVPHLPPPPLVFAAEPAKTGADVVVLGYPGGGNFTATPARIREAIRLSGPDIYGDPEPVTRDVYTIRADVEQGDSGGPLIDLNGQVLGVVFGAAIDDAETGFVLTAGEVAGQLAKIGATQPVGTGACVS
# Mtb betalactam: beta-lactam sensitization of Mtb H37Rv; M. tuberculosis H37Rv growth with meropenem, percent inhibition; inhibition, % at 25 µM; 0.27% of 330,000 active; call rule not given here;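 note: growth measured after seven days incubation then overnight dye step; 0% = bacteria only wells and 100% = bacteria with antibiotic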
# Mtb UGM inh: inhibitors of M. tuberculosis UDP-galactopyranose mutase | P9WIQ1 | purified UGM, fluorescence polarization probe displacement | inhibition, % at 10 µM | 0.06% of 320,000 active; in the data active = inhibition above about 10%, passing the limit was not always enough
# Mtb hypoxia rep: reduces hypoxia-regulated biosensor signal in M. tuberculosis | M. tuberculosis hypoxia-regulated fluorescent reporter, fluorescence | fluorescence inhibition, % (no concentration beside the values) | 0.1% of 300,000 active | AID 1159583; in the data active = fluorescence inhibition mostly above about 23%, no sharp cut-off; inactive = mostly below about 17%
# * marks the source's active call; other numbers are inactive results; ? = inconclusive; nt = no result given. Compounds with a hit are over-represented: about 0.59% of the library has one in this group of screens.
SMILES,DUSP3 inh,Rv3671c protease,Mtb betalactam,Mtb UGM inh,Mtb hypoxia rep
COc1ccc(CNCc2cc3c(cc2[N+](=O)[O-])OCO3)cc1,53.0*,6.6,7.0,0.1,-2.1
COc1ccc(CCN2CC(C(=O)NCCc3ccccn3)CCC2=O)cc1 (stereo unspecified),17.5,0.8,?,-0.8,9.7
COc1cccc(C(=O)OCC(=O)NC2CCCc3ccccc32)c1O (stereo unspecified),nt,nt,nt,nt,2.8
COc1ccc(NS(=O)(=O)c2ccc3ccccc3c2)c2ncccc12,-2.6,8.6,3.0,-0.2,nt
CCC1CN(C(=O)NCc2ccc(F)cc2)c2cc(Cl)ccc2O1 (stereo unspecified),57.3*,nt,-1.2,-0.8,8.7
Cc1cccn2c(=O)c3cc(C(=O)NCc4ccccc4)c(=N)n(CCCN4CCOCC4)c3nc12,nt,nt,nt,nt,-2.0
CS(=O)(=O)c1ccc(Cl)c(NC(=O)CCCSc2ccccc2)c1,16.3,6.4,-1.5,1.5,-11.5
COCCn1nnnc1CN(CCc1ccc(OC)c(OC)c1)Cc1cc2ccc(C)cc2[nH]c1=O,51.9*,5.4,-5.1,1.1,-4.5
CSc1nc2ccc3nc(NC(=O)c4ccc(Cl)s4)sc3c2s1,53.3*,-1.7,-0.2,-1.5,nt
OCC#CCSc1nnc(-c2ccccc2Br)o1,-8.7,9.2,32.7,3.6,41.0*
Cc1cc(C)nc(NS(=O)(=O)c2ccc(NC(=O)Cc3ccccc3)cc2)n1,-2.9,-0.8,0.8,-2.2,-7.9
CCc1nnc(NC(=O)c2c(O)c3cccc4c3n(c2=O)CC4)s1,-4.6,nt,nt,nt,nt
O=C(/C=C/c1ccc(Cl)cc1)c1ccc([N+](=O)[O-])o1,nt,-2.2,100.2,-0.2,nt
Cc1ccccc1OCC(=O)N/N=C/c1ccc([N+](=O)[O-])o1,51.9*,7.8,99.8,-1.3,nt
CC1CN(c2ccc([N+](=O)[O-])c(NCCOc3ccc(Cl)cc3)c2)CC(C)N1 (stereo unspecified),-4.9,nt,99.5,-0.6,14.4
Cc1nc(N2CCN(C(=O)c3ccco3)CC2)c2oc3ccccc3c2n1,29.2,0.8,7.5,-0.5,12.7
O=C(NCCOc1ccc(F)cc1)C1CCC(=O)N(CCc2ccccn2)C1 (stereo unspecified),57.1*,5.5,-1.1,1.3,-9.9
CC(C)Cn1c(=O)c(C(=O)Nc2ccncc2)c(O)c2ccccc21,nt,-0.1,99.9,0.8,42.1*
O=C1CCCN1c1ccc(S(=O)(=O)Nc2ccc3c(c2)OCCO3)cc1,-0.5,0.6,-4.3,-1.5,11.2
O=C(CNC(=O)c1ccccc1F)NN=C/C=C/c1ccccc1,nt,nt,nt,nt,-8.1
NC(=O)C[n+]1cccc2ccccc21,23.5,4.0,0.6,11.3*,6.7
CNc1nc(OC)nc(N2CCOCC2)n1,31.8,5.4,-3.9,1.4,nt
COCC(=O)N1CCC(n2nccc2NC(=O)CCOc2ccccc2)CC1,55.5*,-3.1,-1.7,0.0,8.0
COc1ccccc1N1CCN(C2CCCN(C(=O)CCn3cncn3)C2)CC1 (stereo unspecified),57.1*,8.3,-6.4,2.0,-1.9
Cc1cccc(NC(=O)C(=O)NNC(=O)c2ccc(C(C)(C)C)cc2)c1,52.0*,-8.7,75.9,-0.7,nt
SMILES,DUSP3 inh,Rv3671c protease,Mtb betalactam,Mtb UGM inh,Mtb hypoxia rep
O=C(N/N=C/c1cccc(F)c1)c1c(O)c2ccccc2[nH]c1=O,-2.5,4.3,6.7,-1.7,nt
O=C(NCCN1CCOCC1)Nc1ccc(Cl)cc1,-11.0,2.2,-12.8,-2.5,13.1
Cc1nc2nc(SCC(=O)NCc3ccco3)nn2c(C)c1Cc1c(F)cccc1Cl,51.0*,-4.5,-4.1,0.0,6.0
CC1=C(C(=O)Nc2cc(C(=O)N(C)Cc3ccccc3)ccc2C)SCCO1,52.5*,-7.2,-3.4,-2.1,1.6
CCCCn1c(=O)c2c(nc3n2CCCN3Cc2ccccc2)n(C)c1=O,58.2*,nt,nt,nt,11.0
S=C(Nc1cccc(Cl)c1)Nc1cccc2cnccc12,50.8*,-12.8,6.0,2.3,-2.8
Cn1cc(/C=N\O)nc2c(=O)n(-c3ccccc3)c(=O)nc1-2,5.1,4.1,-6.4,1.1,nt
CC(C)(C)c1ccc(C(=O)NNC(=O)c2cccc(Br)c2)cc1,-7.3,-15.1,29.6,-0.9,7.8
Cc1c(C(=O)N2CCCCC2)c(S(=O)(=O)N(C)Cc2ccccc2)c(C)n1C,54.2*,-7.7,-5.2,-4.6,6.2
O=C(c1cc2ccccn2n1)N1CCCC1,23.2,nt,nt,nt,nt
CCC(CC)NC(=O)COC(=O)CCC(=O)c1cccs1,51.9*,-2.5,-0.6,-1.6,-3.8
Cc1ccc(NC(=O)c2ccc3nc(N4CCOCC4)sc3c2)c(Cl)c1,56.5*,-45.0,-0.2,0.8,-3.8
C#CCN(C(=O)c1ccc(OC2CCN(C(=O)CCOC)CC2)cc1)C1CCCCC1,52.8*,nt,1.8,-1.1,-3.2
CC1CN(c2ccc([N+](=O)[O-])c(NCCOc3ccccc3)c2)CC(C)N1 (stereo unspecified),51.5*,1.4,22.1,-1.0,9.4
O=C(Cn1cc(C=C2C(=O)NC(=O)NC2=O)c2ccccc21)NCC1CCCO1 (stereo unspecified),11.5,-4.6,-1.0,5.1,13.7
CC(C)NC(=O)N(O)C1N(C(C)C)C(=O)N(Cc2ccc3c(c2)OCO3)C1(C)C (stereo unspecified),7.7,5.4,0.1,4.3,10.5
O=C1CC(c2ccccc2)=Nc2ccccc2N1Cc1ccccc1,19.7,8.0,8.4,-3.2,-5.1
COCCCNC(=O)C(CC(N)=O)NC(=O)OCc1ccccc1 (stereo unspecified),-12.6,-6.9,-5.0,-0.5,-8.5
Cc1cccc(OCC(=O)NCCNC(=O)c2cnccn2)c1,19.6,7.7,1.6,-1.9,-2.6
N#CC(=NNc1cccc(C(F)(F)F)c1)C(=O)c1csc(-c2cccnc2)n1,nt,nt,nt,nt,44.1*
COc1ccc(-c2sc3ccccc3c2-c2ccc(OCCN(C)C)cc2)cc1,nt,13.8,100.0,-0.5,46.7*
c1csc(CN2CCNCC2)c1,55.5*,-3.8,-6.2,-0.6,-5.0
COc1ccc(C(=O)OCCc2ccc(O)cc2)cc1,-6.8,-3.9,-6.1,0.3,12.4
CC(C)OC(=O)CC(=O)c1sc2nc3c(cc2c1N)CN(C)CC3,5.9,-1.9,0.2,16.0*,12.9
O=c1[nH]c(C2CCN(S(=O)(=O)c3ccc(S(=O)(=O)NC4CC4)cc3)CC2)nc2c1nnn2Cc1ccc(F)cc1,59.1*,-12.0,92.4,-2.4,-6.9
Cn1c2ccccc2c2cc(C=NNC(=O)c3ccccc3F)ccc21,nt,nt,nt,nt,12.0
CCCCCn1c(=O)c(C(=O)Nc2ccccc2S(N)(=O)=O)c(O)c2ccccc21,12.9,-4.8,3.1,64.6*,0.1
O=C(CN1CCSCC1)N/N=C/c1cccc(Cl)c1,9.0,1.4,0.5,2.4,nt
